Measurements as given in PubChem BioAssay.

Experiment: probe aInhba binding on compound microarray – biochemical, small-molecule microarray, 635/667 nm fluorescence, primary screen (AID 1148);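 also: score merges 667nm spot fluorescence with signal-to-noise for antibody binding to printed compounds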
Conditions: higher = more signal
For CO[C@H]1COC(=O)CC=C[C@H](C)[C@@H](OC)COC(=O)CC=C[C@@H]1C, the composite z-score was -0.227.
With COCCOC(=O)N1C(=O)[C@@]2(c3cc(C#CCCO)ccc31)[C@H](C(=O)N1CCCCCCC1)[C@H]1C(=O)O[C@H](c3ccccc3)[C@H](c3ccccc3)N1[C@@H]2c1ccc(O)cc1 the composite z-score was 0.74.
In the case of Cc1ccc(N2C(=O)c3ccccc3[C@@H](C(=O)NCc3ccccc3)[C@@H]2c2ccc(CO)cc2)nc1, the composite z-score is reported as 0.0028.
Work on CC(=O)NCCCC[C@@H]1NC(=O)[C@@H]2C[C@H](C(=O)NCCCCCNC(=O)CS)[C@H](c3ccc(O)cc3)N2C1=O yielded a composite z-score of -0.179.
Compound O=C(CS)NCCCCCNC(=O)[C@H]1C[C@H]2C(=O)N3CCC[C@H]3C(=O)N2[C@H]1c1ccc(O)cc1 has a composite z-score of -0.024.
C[C@@H]1CC[C@H]2C(=O)N3CCC[C@H]3C(=O)N2[C@H]1c1ccc(Br)cc1 showed a composite z-score of -0.0986.
In the case of O=C1O[C@@H](c2ccccc2)[C@@H](c2ccccc2)N2[C@@H](c3ccc(O)cc3)[C@]3(C(=O)Nc4ccc(C#CC5(O)CCCCCC5)cc43)[C@@H](C(=O)Nc3nc4ccccc4s3)[C@H]12, the composite z-score is reported as -0.438.
Compound C[N+](C)(C)CCCC[C@@H]1NC(=O)[C@H]2C[C@@H](C(=O)NCc3ccc(F)cc3)[C@@H](c3cccc(OCCO)c3)N2C1=O has a composite z-score of -0.0963.
CO[C@H]1COC(=O)[C@H](Cc2ccccc2)NC(=O)CC=C[C@@H](C)[C@H](OC)COC(=O)CC=C[C@@H]1C showed a composite z-score of -0.0954.
COC(=O)c1c(CC[C@@H](CO)NC(=O)N[C@H](Cn2cc(-c3cncn3C)nn2)C(C)C)oc(C(C)=O)c1C(=O)OC gave a composite z-score of -0.282.
With C=C(COC)/C(=C/C[C@@H](OC(C)=O)c1cccc(OCCO)c1)c1cc(C(=O)OC)ccc1OC the composite z-score was -0.0221.
Compound COCC(=C=CC[C@H](O)c1ccc(OCCO)cc1)C[C@H](O)c1ccccn1 has a composite z-score of -0.018.
Work on CCOC(=O)[C@H]1C/C=C/C[C@H](C(=O)OCC)C(=O)O[C@H]2[C@@H](OC)O[C@H](CO)[C@@H](OC(=O)Nc3ccc(Br)cc3)[C@@H]2OC1=O yielded a composite z-score of -0.121.
In the case of CCN1C(C)=C(C(=O)OC)[C@@H](c2ccccc2)N2C(=O)[C@@]3(C(=O)OC)O[C@@]12[C@@H]1C(=O)N(c2ccccc2)C(=O)[C@@H]13, the composite z-score is reported as -0.211.
With CC(C)N1CC=CC23O[C@@H]4/C=C\CCCOC(=O)C4[C@H]2C(=O)N(CCCCCO)[C@@H]3C1=O (stereo partly specified) the composite z-score was -0.244.
C=C(COC)/C(=C/C[C@H](OC(C)=O)c1ccc(OCCO)cc1)c1cnc2ccccc2c1 gave a composite z-score of 0.0082.
COCCOC(=O)N1C(=O)[C@@]2(c3cc(C#CCNC(N)=O)ccc31)[C@H](c1ccc(OCCO)cc1)N1[C@H](c3ccccc3)[C@H](c3ccccc3)OC(=O)[C@H]1[C@@H]2C(=O)N1CCCCCCC1 showed a composite z-score of 0.325.
CO[C@H]1COC(=O)[C@@H](OCc2ccccc2)C=C[C@H](C)[C@@H](OC)COC(=O)[C@H](OCc2ccccc2)C=C[C@@H]1C showed a composite z-score of -0.0695.
NC(=O)NCC#Cc1ccc2c(c1)[C@]1(C(=O)N2)[C@H](C(=O)N2CCCCCCC2)[C@H]2C(=O)O[C@H](c3ccccc3)[C@H](c3ccccc3)N2[C@@H]1c1ccccc1OCCO gave a composite z-score of 2.01.
In the case of COCCCNC(=O)[C@@]1(Sc2ccc(C)cc2)CC(=O)N(Cc2cc(C(F)(F)F)cc(C(F)(F)F)c2)[C@@H]1c1ccc(CO)cc1I, the composite z-score is reported as -0.123.
C=CCC1=C[C@H]2[C@H]([C@@H]3C=C[C@]2(CC=C)C(=O)[C@]32CO2)[C@@]2(CO2)C1=O gave a composite z-score of -0.0021.
O=C(NCc1ccccc1)[C@@]1(CCS(=O)(=O)c2ccccc2)COC(c2ccc(OCCCO)cc2)=N1 showed a composite z-score of 0.281.
C=CCNC(=O)[C@H]1[C@@H]2C(=O)O[C@@H](c3ccccc3)[C@@H](c3ccccc3)N2[C@@H](c2ccccc2OCCO)[C@]12C(=O)N(C(=O)OCCOC)c1ccc(C#CCNC(N)=O)cc12 gave a composite z-score of 0.026.
CCCCO[C@H]1C[C@H]2C(Br)=C[C@@]1(CO)C(=O)[C@]21CO1 showed a composite z-score of 0.0714.
With CN1CCC(CCCO)=CC1C1CC1 (stereo unspecified) the composite z-score was -0.202.
In the case of COc1ccc(CCNC(=O)[C@@]2(c3ccc([N+](=O)[O-])cc3)CC(=O)N(C(C)C)[C@@H]2c2ccc(CO)cc2)cc1, the composite z-score is reported as -0.255.
Cc1ccc(S[C@]2(C(=O)O)CC(=O)N(Cc3ccccc3)[C@@H]2c2ccc(CO)cc2)cc1 showed a composite z-score of -0.154.
For C=CCc1cccc([C@@H]2[C@@H](C)CC[C@H]3C(=O)N4[C@H](c5cccc(CC=C)c5)[C@@H](C)CC[C@H]4C(=O)N23)c1, the composite z-score was 0.0968.
For COc1ccc([Si](C)(C)[C@H]2[C@H](CCO)O[C@@]3(C(=O)N(Cc4ccc(N5CCCCC5=O)cc4)c4ccccc43)[C@@H]2C)cc1, the composite z-score was -0.128.
Work on CCCNC(=O)[C@@]1(Sc2ccc(C)cc2)CC(=O)N(Cc2ccccc2Cl)[C@@H]1c1ccc(CO)cc1 yielded a composite z-score of 0.0925.
CO[C@H]1COC(=O)[C@H](CCSC)NC(=O)CC=C[C@@H](C)COC(=O)[C@@H](OCc2ccccc2)C=C[C@@H]1C showed a composite z-score of -0.0762.
Compound C[C@@H]1CC[C@H]2C(=O)N3[C@@H](CC[C@@H](C)[C@@H]3c3cccc(N4CCOCC4)c3)C(=O)N2[C@H]1c1cccc(N2CCOCC2)c1 has a composite z-score of -0.278.
For CO[C@]12C=C(Br)[C@@H](C[C@@H]1c1ccccc1)[C@@]1(CO1)C2=O, the composite z-score was -0.0221.
C=CCC(OC(C)=O)[C@@H]1[C@@H](N(Cc2ccc(-c3ccccc3)cc2)C(=O)c2ccc(C)cc2)c2cc(OCCCO)ccc2N1C(=O)c1ccc(-c2ccccc2)cc1 (stereo partly specified) showed a composite z-score of 0.0884.
With CC(=O)NCCCC[C@@H]1NC(=O)[C@@H]2C[C@H](C(=O)NCCCCCCN(C)C)[C@H](c3ccc(O)cc3)N2C1=O the composite z-score was 0.982.
Work on O=C1c2ccccc2[C@](Cc2ccccc2I)(C(=O)NCc2ccccc2)[C@H](c2ccc(CO)cc2)N1Cc1ccccc1C(F)(F)F yielded a composite z-score of -0.0313.
